{"source": "PubChem BioAssay (EPA / NIEHS)", "key": {"[1]": {"test": "Tanguay_ZF_120hpf_ActivityScore_legacy: (Legacy) Oregon State University Tanguay Lab 120 Hour Post-fertilization zebrafish Assay Score for Activity (AID 2283742);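 as to AC50: dechorionated Tropical 5D wild-type zebrafish embryos held singly per well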", "summary_of_the_method": "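Embryos are staged, enzymatically dechorionated at 4 hpf, placed individually at 6 hpf, then held in test chemical (0.64% DMSO) at 28C until 120 hpf. Mortality and malformations are scored by brightfield, with non-mortality endpoints skipped for dead embryos.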"}, "[2]": {"test": "ACEA_AR_agonist_AUC_viability: ACEA Biosciences xCELLigence Real-Time Cell Analysis on Androgen Receptor Agonism for Viability (AID 2283775);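 as to AC50: viability read 80 hours after compound addition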", "summary_of_the_method": "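Real-time impedance tracking of 22Rv1 growth, readings every 5 min for 5 h then hourly; area-under-curve viability endpoint at 80 hours, relative to DMSO. Compounds at eight concentrations, 1:4 steps, top 100 uM, n = 2.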"}, "[3]": {"test": "ACEA_AR_antagonist_AUC_viability: ACEA Biosciences xCELLigence Real-Time Cell Analysis on Androgen Receptor Antagonism for Viability (AID 2283776);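 also: 22Rv1 human prostate cancer cells growing on impedance electrode plates; hits lower the growth signal relative to DMSO meaning cytotoxicity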", "summary_of_the_method": "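Real-time electrical impedance tracks 22Rv1 proliferation after continuous compound exposure (top 100 uM final, 1:4 steps, 8 concentrations). The 80 h area-under-curve serves as the cytotoxicity readout relative to DMSO.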"}}, "note": "Records with an inconclusive call do not appear. Active and inactive are the calls of the source. The calls were made as follows: active = hit-call score of the fitted dose curve at least 0.9, where 1 is the maximum; inconclusive = response in the unintended direction; inactive = score below 0.9.", "data": [{"smiles": "NC=O", "values": [{"measurement": "outcome", "setting": "[1]", "result": "inactive"}, {"measurement": "outcome", "setting": "[2]", "result": "inactive"}, {"measurement": "outcome", "setting": "[3]", "result": "inactive"}]}, {"smiles": "CCCCOC(=O)CCCCC(=O)OCCCC", "values": [{"measurement": "outcome", "setting": "[1]", "result": "inactive"}, {"measurement": "outcome", "setting": "[2]", "result": "inactive"}, {"measurement": "outcome", "setting": "[3]", "result": "inactive"}]}, {"smiles": "CSc1ccc(Oc2ccc(S(N)(=O)=O)cc2CN(C)C)cc1C", "values": [{"measurement": "AC50", "setting": "[1]", "result": "22.8 µM (active)"}, {"measurement": "AC50", "setting": "[2]", "result": "65.2 µM (active)"}, {"measurement": "AC50", "setting": "[3]", "result": "50 µM (active)"}]}, {"smiles": "OCC(CO)n1cnc(-c2ccc(F)cc2)c1-c1ccnc(Oc2ccccc2)n1", "values": [{"measurement": "outcome", "setting": "[1]", "result": "inactive"}, {"measurement": "outcome", "setting": "[2]", "result": "inactive"}, {"measurement": "AC50", "setting": "[3]", "result": "21.1 µM (active)"}]}, {"smiles": "O=C1CCCCC1", "values": [{"measurement": "outcome", "setting": "[1]", "result": "inactive"}, {"measurement": "outcome", "setting": "[2]", "result": "inactive"}, {"measurement": "outcome", "setting": "[3]", "result": "inactive"}]}, {"smiles": "O=C(O)c1[nH]n(-c2ccc(S(=O)(=O)O)cc2)c(=O)c1N=Nc1ccc(S(=O)(=O)O)cc1", "values": [{"measurement": "outcome", "setting": "[1]", "result": "inactive"}, {"measurement": "outcome", "setting": "[2]", "result": "inactive"}, {"measurement": "outcome", "setting": "[3]", "result": "inactive"}]}, {"smiles": "CN(C)C(=O)NC1(c2ccccc2)CCN(CC[C@@]2(c3ccc(F)c(F)c3)CN(C(=O)c3ccccc3)CCO2)CC1", "values": [{"measurement": "outcome", "setting": "[1]", "result": "inactive"}, {"measurement": "AC50", "setting": "[2]", "result": "47 µM (active)"}, {"measurement": "outcome", "setting": "[3]", "result": "inactive"}]}, {"smiles": "CC(C)c1cccc(C(C)C)c1", "values": [{"measurement": "outcome", "setting": "[1]", "result": "inactive"}, {"measurement": "outcome", "setting": "[3]", "result": "inactive"}]}, {"smiles": "CC(=O)OCC(COC(C)=O)OC(C)=O", "values": [{"measurement": "outcome", "setting": "[1]", "result": "inactive"}, {"measurement": "outcome", "setting": "[3]", "result": "inactive"}]}, {"smiles": "CC(N)=O", "values": [{"measurement": "outcome", "setting": "[1]", "result": "inactive"}, {"measurement": "outcome", "setting": "[2]", "result": "inactive"}, {"measurement": "outcome", "setting": "[3]", "result": "inactive"}]}, {"smiles": "Cn1cnc2c1c(=O)[nH]c(=O)n2C", "values": [{"measurement": "outcome", "setting": "[1]", "result": "inactive"}, {"measurement": "outcome", "setting": "[2]", "result": "inactive"}, {"measurement": "outcome", "setting": "[3]", "result": "inactive"}]}, {"smiles": "CCCCCCC(CCCCCCCCCCC(=O)OCC(COC(C)=O)OC(C)=O)OC(C)=O", "note": "(configuration not stated)", "values": [{"measurement": "outcome", "setting": "[2]", "result": "inactive"}, {"measurement": "outcome", "setting": "[3]", "result": "inactive"}]}, {"smiles": "COc1ccc(OC(F)(F)F)cc1CN[C@H]1CCCN[C@H]1c1ccccc1", "values": [{"measurement": "AC50", "setting": "[1]", "result": "17.9 µM (active)"}, {"measurement": "AC50", "setting": "[2]", "result": "65.5 µM (active)"}, {"measurement": "AC50", "setting": "[3]", "result": "67 µM (active)"}]}, {"smiles": "CN(C)CCCN(C)CCCN(C)C", "values": [{"measurement": "outcome", "setting": "[1]", "result": "inactive"}, {"measurement": "outcome", "setting": "[2]", "result": "inactive"}, {"measurement": "outcome", "setting": "[3]", "result": "inactive"}]}, {"smiles": "O=C(NS(=O)(=O)/C=C/c1cccs1)c1ccc(F)cc1Br", "values": [{"measurement": "outcome", "setting": "[1]", "result": "inactive"}, {"measurement": "AC50", "setting": "[2]", "result": "3.38 µM (active)"}, {"measurement": "AC50", "setting": "[3]", "result": "3.42 µM (active)"}]}, {"smiles": "CCCCCCCC(=O)OC", "values": [{"measurement": "outcome", "setting": "[1]", "result": "inactive"}, {"measurement": "AC50", "setting": "[2]", "result": "13.9 µM (active)"}, {"measurement": "outcome", "setting": "[3]", "result": "inactive"}]}, {"smiles": "C#CC(O)C(CC)CCCC", "note": "(configuration not stated)", "values": [{"measurement": "outcome", "setting": "[1]", "result": "inactive"}, {"measurement": "outcome", "setting": "[2]", "result": "inactive"}, {"measurement": "outcome", "setting": "[3]", "result": "inactive"}]}, {"smiles": "CCCCCCC(C=O)=Cc1ccccc1", "values": [{"measurement": "outcome", "setting": "[1]", "result": "inactive"}, {"measurement": "AC50", "setting": "[2]", "result": "76.7 µM (active)"}, {"measurement": "AC50", "setting": "[3]", "result": "78.5 µM (active)"}]}, {"smiles": "NC1CCCCC1", "values": [{"measurement": "outcome", "setting": "[1]", "result": "inactive"}, {"measurement": "outcome", "setting": "[2]", "result": "inactive"}, {"measurement": "outcome", "setting": "[3]", "result": "inactive"}]}, {"smiles": "O=[Si]=O", "values": [{"measurement": "outcome", "setting": "[1]", "result": "inactive"}, {"measurement": "outcome", "setting": "[3]", "result": "inactive"}]}, {"smiles": "O=C(N[C@@H](c1ccccc1)[C@@H]1CCCCN1)c1cccc(C(F)(F)F)c1Cl", "values": [{"measurement": "AC50", "setting": "[1]", "result": "53.2 µM (active)"}, {"measurement": "AC50", "setting": "[2]", "result": "55.8 µM (active)"}, {"measurement": "AC50", "setting": "[3]", "result": "39.5 µM (active)"}]}, {"smiles": "COC(=O)CCC(=O)OC", "values": [{"measurement": "outcome", "setting": "[1]", "result": "inactive"}, {"measurement": "outcome", "setting": "[2]", "result": "inactive"}, {"measurement": "outcome", "setting": "[3]", "result": "inactive"}]}]}
